Assay outcomes (PubChem)
Sampled rows, rich in hits. Any-hit rate of the full collection: about 19%.
SARS PLpro yeast – qHTS of Yeast-based Assay for SARS-CoV PLP; S. cerevisiae expressing SARS-CoV PLpro, growth rescue; Potency, µM (series often up to 32.9 µM), inactives show top-dose activity, positive = growth rescue, hits mostly activators; actives 0.19% (n = 330,000); calls by dose curve; further: potency means the concentration at half of the fitted maximal effect; 0% is about no effect; nearly all actives have a fitted effect of over 55% in size
CHX counter – Cycloheximide Counterscreen for Small Molecule Inhibitors of Shiga Toxin. cell reporter, cycloheximide protein synthesis inhibition counterscreen. max response, %. actives 12% (n = 300,000); in the data active means max response mostly above about 13%, no sharp cut-off; inactive means mostly below about 14%; further: read at 38.3 µM for the half of the compounds with a filed dose; 0% is about no effect
Pf growth 96h – Primary qHTS for delayed death inhibitors of the malarial parasite plastid, 96 hour incubation | P. falciparum luciferase reporter growth, 96 h | Potency, µM (series often up to 28.7 µM), without a hit: top-dose activity change, negative = inhibition, most hits filed as inhibitors | actives 6.9% (n = 320,000); further: potency means the concentration at half of the fitted maximal effect; on the % scale 0 is the no-effect control and ±100 the full control effect
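Plates of compound plus infected erythrocytes (2% hematocrit, 0.05% parasitemia final) incubate 96 hours, 37 C, 5% CO2. Detection reagent added; reduced luminescence from the parasites' luciferase reporter flags inhibition.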
Pf growth 48h – Primary qHTS for delayed death inhibitors of the malarial parasite plastid, 48 hour incubation | P. falciparum luciferase growth in erythrocytes, 48 h | Potency, µM (highest dose often 28.7 µM), inactives show at the highest dose activity change, negative = inhibition, usual class: inhibitors | actives 5.9% (n = 310,000) | AID 504832, 2011; further: potency means the concentration at half of the fitted maximal effect; on the % scale 0 is the no-effect control and ±100 the full control effect
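Read-out is firefly luciferase luminescence from an integrated reporter in P. falciparum, so falling signal marks reduced parasite growth. Infected erythrocytes were at 2% hematocrit and 0.1% parasitemia (final) in Albumax-supplemented RPMI 1640.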
AMA1-RON2 inh – qHTS for Inhibitors of AMA1-RON; Towards Development of Antimalarial Drug Lead: Primary Screen. Potency, µM (highest dose often 58.2 µM), for inactives: at the top dose activity change, negative = inhibition, hits mostly inhibitors. AlphaScreen AMA1-biotinylated RON2 peptide binding. Plasmodium falciparum AMA1 (3D7) - RON2 peptide interaction. actives 0.2% (n = 360,000). AID 720542, 2013;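 further: potency means the concentration at half of the fitted maximal effect; 0% = vehicle wells and -100% = peptide control; nearly all actives have a fitted effect of over 45% in size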
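AMA1 (3D7) with his tag at 25 nM final met compounds first, then biotinylated RON2 peptide at 25 nM; detection used donor plus acceptor beads, 10 µg/mL apiece, read by AlphaScreen after 30 min at room temperature.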
Shiga inhibitor – A qHTS for Small Molecule Inhibitors of Shiga Toxin. Vero cells, Shiga toxin protein synthesis inhibition reporter. inhibition, % at 38.7 µM. actives 9.2% (n = 290,000); in the data active means inhibition mostly above about 28%, no sharp cut-off; inactive means mostly below about 43%; further: 0% is about no effect
* = called active by the depositor; i = inactive; ? = inconclusive; . = no result given; + = active, no number; [ ] = another dose, or the depositor's remark. Unless noted, the call rests on the fitted dose curve; in most records, active means well fitted curve in the direction sought with a large enough effect; inconclusive means small, poorly fitted or top-dose-only effect, or another doubt; inactive means no such curve, though single readings can be large; an effect the other way counts as inactive or inconclusive.

SMILES | SARS PLpro yeast | CHX counter | Pf growth 96h | Pf growth 48h | AMA1-RON2 inh | Shiga inhibitor
CC(=O)Nc1cccc(C(=O)OCc2ccccc2)c1 | -34.2% | 27.0* | -1.2% | 11.2% | 22.1% | 74.2*
CC(=O)Nc1cccc(C(=O)OCC(=O)NC(=O)Cc2ccccc2)c1 | 6.2% | . | 11.2% | -16.9% | 16.4% | .
Cc1cccn2cc(-c3ccc(Cl)cc3)nc12 | -4.1% | 44.8* | 387.5% | 16.1% | -3.4% | 62.0*
O=C(NCc1ccc2c(c1)OCO2)c1ccc(S(=O)(=O)N2CCCCC2)cc1 | 1.8% | 5.4 | . | -7.2% | -2.4% | -25.1
O=C(/C=C/c1c[nH]c2ccccc12)c1cccc2ccccc12 | -65.4% | 28.3* | 9.28µM* | 3.7% | -9.4% | 37.4*
CC1=C(C(=O)N(C(C)C)C(C)C)CC(CC(=O)NCc2cccc3ccccc23)C(=O)N1CCC1=CCCCC1 (stereo not drawn) | . | . | . | . | -5.5% | .
CCCOc1ccc(/C=N/Nc2cccc([N+](=O)[O-])c2)c(O)c1 | -14.7% | 82.4* | ? | ? | 15.0% | 80.5*
CCOc1ccc(-c2cc(C)[n+](CCN3CCOCC3)c(-c3ccc(OCC)cc3)c2)cc1 | 0.0% | -0.3 | 0.37µM* | 0.657µM* | -14.2% | 3.4
COc1cccc(OCC(=O)N2CCN(C)CC2)c1 | 4.2% | 35.4* | -12.2% | 40.9% | -9.1% | 52.9*
CCN(CC)CCN1C(=O)c2cccc3cc(N)cc(c23)C1=O | 0.2% | 1.3 | ? | ? | 2.2% | 22.3
c1ccc(-c2nnc(N3CCN(c4ccccn4)CC3)c3ccccc23)cc1 | -17.2% | 8.2 | . | 7.38µM* | 11.2% | -2.3
COCCNC(=O)C1(C)CCCN(C(=O)c2ccc(F)c(Cl)c2)C1 (stereo not drawn) | . | . | . | . | 4.9% | .
COC(=O)c1sccc1NC(=O)Nc1ccc(C(C)=O)cc1 | -3.1% | 45.3* | 258.7% | 51.5% | -3.8% | 53.0*
CC(C)c1cccc(OCCN2CCCC2)c1 | 0.0% | 5.4 | 10.4µM* | -26.3% | -9.1% | -4.0
CCCNCc1cc(Br)ccc1OCC(=O)NCCc1ccccc1 | ? | -5.6 | 11.7µM* | 13.1µM* | -18.4% | -8.4
O=C(NC1CCN(Cc2ccccc2)CC1)c1cc(S(=O)(=O)Nc2ccc(F)cc2)ccc1Cl | 1.9% | . | 9.28µM* | 9.28µM* | -1.1% | .
CCOC(=O)C1Oc2ccccc2C(c2ccc(F)cc2)=C1C(=O)OC (stereo not drawn) | 8.2% | 5.5 | . | . | -3.5% | i
CCOC(=O)c1c(S(=O)(=O)NCC(=O)Nc2ccccc2F)c(C)n(C)c1C | 4.3% | -5.1 | ? | 2.5% | 1.6% | 15.9
CCCC[n+]1ccn(-c2nc3ccccc3nc2[N-]S(=O)(=O)c2ccccc2)c1 | -8.2% | -3.9 | 14.7µM* | . | 32.3% | 12.1
CSc1ccccc1NC(=S)NC1CCCCC1 | -0.6% | -3.5 | ? | -9.0% | -13.2% | -6.5
CN(C(=O)c1cccc(NC(=O)Cc2cccc(NC(=O)C3CCN(C(=O)c4ccccc4)CC3)c2)c1)C1CC1 | . | . | . | . | -4.4% | .
CCCc1nc(N2CCN(S(=O)(=O)c3ccc(Cl)cc3)CC2)c2c(C)c(C)sc2n1 | 0.7% | -1.8 | ? | ? | -11.7% | 4.2
Cc1ccc(COc2coc(CO)cc2=O)cc1 | -0.9% | 37.9* | 73.0% | 96.6% | -8.3% | 37.0
Cc1ccc(CSCCNC(=O)/C=C/c2ccccc2Cl)cc1 | -2.3% | 31.9* | -5.2% | ? | -1.2% | 5.6
N#Cc1ccc2c(c1)C[C@]1(c3ccsc3)Oc3c(c(=O)oc4ccccc34)C2O1 | -4.4%[6.58 µM] | 24.0* | ? | ? | . | +
O=C(CSc1nnc(-c2ccco2)o1)N1CCCCC1 | -1.2% | 25.5* | 14.0% | 169.4% | 0.0% | 66.2*
